Laboratory results: PubChem BioAssay
Calls of active or inactive are those of the source. Unless noted, no rule for the calls is given here.

Columns and labels:
[1] = resazurin metabolic signal in HepG2 cells – cell-based, resazurin fluorescence, 24 h, PK04 Diversity Set, profiling panel (AID 1172); conditions: HepG2 viability, higher = more signal
[2] = budding yeast growth changes without added modifier – OD600, strain BY4716, 24 h, basal condition, primary screen (AID 1173); conditions: S. cerevisiae BY4716 growth, OD600, 24 h; higher = more signal, called active from +8 up or from −8 down
[3] = viability profiling in MM1S myeloma cells – cell-based, resazurin fluorescence, basal, 24 h, PK04 Diversity Set, profiling panel (AID 1174); conditions: higher = more signal, called active from +8 up or from −8 down;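 also: MM1S multiple myeloma cell line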
[4] = molecular target: Dihydroorotate dehydrogenase (quinone), mitochondrial (Plasmodium falciparum (isolate 3D7)) (UniProt Q08210); assay: inhibition of P. falciparum DHODH – biochemical, C-terminal His tag, absorbance 600 nm, primary screen (AID 1175); conditions: PfDHODH enzyme, DCIP absorbance 600 nm; higher = more signal, called active from +8 up or from −8 down;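 also: recombinant parasite enzyme with a five histidine tag at its C terminus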
Dihydroorotate dehydrogenase (quinone), mitochondrial (Plasmodium falciparum (isolate 3D7)), sequence (Q08210 whole entry, looked up): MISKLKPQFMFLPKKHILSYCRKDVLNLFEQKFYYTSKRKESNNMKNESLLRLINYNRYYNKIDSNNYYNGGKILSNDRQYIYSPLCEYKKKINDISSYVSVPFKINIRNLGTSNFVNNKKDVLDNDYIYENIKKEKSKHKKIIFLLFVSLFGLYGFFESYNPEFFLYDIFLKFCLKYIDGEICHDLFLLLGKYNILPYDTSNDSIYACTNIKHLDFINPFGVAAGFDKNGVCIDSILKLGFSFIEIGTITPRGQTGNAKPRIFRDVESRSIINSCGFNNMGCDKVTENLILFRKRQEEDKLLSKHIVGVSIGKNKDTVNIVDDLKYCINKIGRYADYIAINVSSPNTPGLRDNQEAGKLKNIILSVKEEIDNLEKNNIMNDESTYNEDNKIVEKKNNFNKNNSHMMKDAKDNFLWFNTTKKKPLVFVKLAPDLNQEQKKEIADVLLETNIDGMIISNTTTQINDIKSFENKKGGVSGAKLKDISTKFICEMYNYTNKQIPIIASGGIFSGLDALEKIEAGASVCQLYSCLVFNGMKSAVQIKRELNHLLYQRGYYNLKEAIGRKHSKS

[5] = inhibition of PAO1 biofilm formation – strain PAO1, LB-PBS medium, absorbance 600 nm, primary screen (AID 1176); conditions: P. aeruginosa PAO1 growth/biofilm, A600, 12 h; higher = more signal
[6] = growth modulation of vineyard yeast isolate – strain RM11-1a, OD600, basal, 24 h, primary screen (AID 1177);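 also: cultures grown under basal conditions with no added stressor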; conditions: S. cerevisiae RM11-1a growth, OD600, 24 h; higher = more signal, called active from +8 up or from −8 down
[7] = growth of efflux-deficient E. coli DRC39 – strain DRC39, OD650, 24 h, E. coli filamentation inducers, primary screen (AID 1178);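 also: growth measured as culture turbidity by optical density at 650 nm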; conditions: E. coli DRC39 acrAB, higher = more signal, called active from +8 up or from −8 down
[8] = growth of efflux-deficient E. coli DRC39 – strain DRC39, OD650, 48 h, E. coli filamentation inducers, primary screen (AID 1179);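 also: screen aims at cell division blockers that make cells filament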; conditions: E. coli DRC39 delta-acrAB growth, higher = more signal, called active from +8 up or from −8 down
[9] = viability profiling in RPMI8226 myeloma cells – cell-based, resazurin fluorescence, basal, 24 h, PK04 Diversity Set, profiling panel (AID 1180); conditions: higher = more signal;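 also: RPMI8826 multiple myeloma cell line at 5000 cells per well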
[10] = molecular target: E3 ubiquitin-protein ligase XIAP (Homo sapiens) (UniProt P98170); assay: small molecules binding XIAP protein – biophysical, small-molecule microarray, fluorescence 635 nm, primary screen (AID 1181); conditions: higher = more signal;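 also: score merges 667 nm emission and signal to noise over triplicate slides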
E3 ubiquitin-protein ligase XIAP (Homo sapiens), sequence (P98170 whole entry, looked up, the tested form may be a part): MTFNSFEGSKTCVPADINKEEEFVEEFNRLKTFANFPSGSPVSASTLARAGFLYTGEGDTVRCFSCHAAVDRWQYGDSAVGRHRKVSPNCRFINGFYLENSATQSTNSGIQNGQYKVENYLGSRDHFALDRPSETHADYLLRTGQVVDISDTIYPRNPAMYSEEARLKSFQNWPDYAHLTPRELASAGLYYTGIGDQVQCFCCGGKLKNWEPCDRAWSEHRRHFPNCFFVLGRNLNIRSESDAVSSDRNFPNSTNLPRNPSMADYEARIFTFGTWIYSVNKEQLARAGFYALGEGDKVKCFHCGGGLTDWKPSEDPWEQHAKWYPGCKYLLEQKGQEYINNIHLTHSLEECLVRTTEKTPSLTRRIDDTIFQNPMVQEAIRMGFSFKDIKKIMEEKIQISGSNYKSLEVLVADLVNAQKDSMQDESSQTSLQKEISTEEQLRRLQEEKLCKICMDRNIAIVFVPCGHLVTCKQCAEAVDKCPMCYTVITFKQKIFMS

[11] = system: XIP peptide (Xip251-270) binding; assay: XIP fragment 251-270 binding compounds – biochemical, small-molecule microarray, fluorescence 635/667 nm, 0.1 µg/mL protein, primary screen (AID 1182); conditions: fluorescent protein binding, 635 nm, higher = more signal, called active from +8 up or from −8 down
XIP peptide (Xip251-270) = assay: compounds binding XIP fragment 251-270 – biochemical, small-molecule microarray, fluorescence 635/667 nm, 0.5 µg/mL protein, primary screen (AID 1183); conditions: fluorescence 635 nm, higher = more signal
[12] = blood-stage malaria parasite viability loss – strain 3D7, DAPI fluorescence, 100 nL, primary screen (AID 1184);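 also: parasites grown inside human red blood cells in medium with human serum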; conditions: P. falciparum 3D7 growth, 3 d, higher = more signal
[13] = molecular target: Homeobox protein Hox-A13 (Mus musculus) (UniProt Q62424); assay: disruptors of Hoxa13 oligonucleotide interaction – biochemical, fluorescence polarization, labeled oligonucleotide, primary screen (AID 1185); conditions: Hoxa13:DNA binding, 15 min, higher = more signal, called active from +8 up or from −8 down
Homeobox protein Hox-A13 (Mus musculus), sequence (Q62424 whole entry, looked up): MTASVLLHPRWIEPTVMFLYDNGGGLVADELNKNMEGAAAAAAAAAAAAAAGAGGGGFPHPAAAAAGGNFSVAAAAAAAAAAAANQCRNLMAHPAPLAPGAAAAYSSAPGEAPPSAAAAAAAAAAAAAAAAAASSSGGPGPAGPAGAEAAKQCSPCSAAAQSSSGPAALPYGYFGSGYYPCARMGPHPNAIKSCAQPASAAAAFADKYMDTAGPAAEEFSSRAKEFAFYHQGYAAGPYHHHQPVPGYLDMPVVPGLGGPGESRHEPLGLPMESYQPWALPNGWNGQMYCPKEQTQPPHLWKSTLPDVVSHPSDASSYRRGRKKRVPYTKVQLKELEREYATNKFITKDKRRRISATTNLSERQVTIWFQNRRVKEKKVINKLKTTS

SMILES | z-score [1] | z-score [2] | z-score [3] | composite z-score [4] | z-score [5] | z-score [6] | z-score [7] | z-score [8] | z-score [9] | composite z-score [10] | composite z-score [11] | composite z-score (XIP peptide (Xip251-270)) | z-score [12] | z-score [13]
O=C(NN=C1C[C@@H](O)[C@@H](O)[C@@H]2[C@@H]3C(=O)N(C[C@@H]4CCCO4)C(=O)[C@@H]3CC[C@H]12)OCc1ccccc1 | -0.136 | 0.267 (inactive) | -0.239 (inactive) | -0.02 (inactive) | -0.531 (inactive) | -0.0555 (inactive) | 0.593 (inactive) | 0.191 (inactive) | 0.664 | 0.0451 | -0.526 (inactive) | -0.314 | 0.0837 | 0.901 (inactive)
CCOC(=O)CCN1C(=O)[C@H]2[C@H]3[C@H](O)[C@H](O)CC(=NNC(=O)OCc4ccccc4)[C@@H]3CC[C@H]2C1=O | -0.921 | 0.192 (inactive) | -0.931 (inactive) | 0.203 (inactive) | -0.331 (inactive) | 0.116 (inactive) | 0.655 (inactive) | 0.84 (inactive) | -0.663 | 0.154 | 0.0651 (inactive) | 0.791 | -0.597 | 0.897 (inactive)
CON=C[C@@H](NS(=O)(=O)c1ccc(C)cc1)[C@H](C)C=CCC(=O)OC | 0.27 | -0.146 (inactive) | -0.548 (inactive) | 0.244 (inactive) | -0.291 (inactive) | 0.475 (inactive) | 0.717 (inactive) | -0.761 (inactive) | -0.484 | -0.0773 | 0.212 (inactive) | 0.332 | 1.25 | 1.12 (inactive)
COC(=O)CC=C[C@@H](C)[C@@H]1C=C[C@H](O)[C@@H](CO)O1 | -0.118 | 0.626 (inactive) | -3.24 (inactive) | 0.35 (inactive) | 0.274 (inactive) | 0.86 (inactive) | 0.439 (inactive) | 0.483 (inactive) | -1.28 | 0.0727 | 0.0118 (inactive) | -0.518 | 0.247 | -0.235 (inactive)
C[C@H]1CC[C@H]2C(=O)OC(CO)CN2[C@@H]1c1ccc(Br)cc1 (some centres not stated) | 0.228 | -1.23 (inactive) | -0.0363 (inactive) | -0.0747 (inactive) | 0.967 (inactive) | -0.373 (inactive) | -0.472 (inactive) | -0.304 (inactive) | 0.979 | 0.213 | 0.201 (inactive) | 0.115 | -0.296 | -0.52 (inactive)
CC(C)CON=C1C[C@@H](O)[C@@H](O)[C@@H]2[C@@H]3C(=O)N(Cc4ccc5c(c4)OCO5)C(=O)[C@@H]3CC[C@H]12 | 0.259 | 0.151 (inactive) | -0.146 (inactive) | 0.834 (inactive) | -0.626 (inactive) | 0.812 (inactive) | 0.0036 (inactive) | -0.0961 (inactive) | -0.0651 | -0.184 | 0.798 (inactive) | 0.202 | -0.613 | -3.41 (inactive)
CO[C@@H]1COC(=O)CC=C[C@H](C)[C@H](OC)COC(=O)[C@H](C)NC(=O)CC=C[C@H]1C | 0.774 | -0.486 (inactive) | 0.978 (inactive) | -0.165 (inactive) | -0.638 (inactive) | -0.363 (inactive) | 0.853 (inactive) | -0.0907 (inactive) | 0.453 | 0.0264 | -0.436 (inactive) | 0.82 | -0.382 | 0.189 (inactive)
O=C1C[C@@H](O)[C@@H](O)[C@@H]2[C@@H]3C(=O)N(Cc4ccc5c(c4)OCO5)C(=O)[C@@H]3CC[C@H]12 | 0.201 | 0.0442 (inactive) | -0.0254 (inactive) | -0.564 (inactive) | -0.0121 (inactive) | -0.545 (inactive) | -0.494 (inactive) | -0.389 (inactive) | -0.0372 | -0.152 | 0.245 (inactive) | 0.0056 | 1.57 | -0.523 (inactive)
C=CC[C@@H]1C=C[C@H](ON=C(C)CCN2CCc3nc(-c4ccccc4)c(-c4ccccc4)cc3C2)[C@@H](CO)O1 | -0.244 | -1.96 (inactive) | -2.02 (inactive) | -0.126 (inactive) | 0.0767 (inactive) | 0.124 (inactive) | 0.921 (inactive) | 0.392 (inactive) | 0.365 | -0.12 | 0.957 (inactive) | 0.58 | -0.0674 | -5.72 (inactive)
COc1ccc(O[C@@H]2[C@H](O)CO[C@H]2C=Cc2ccccc2)cc1 | -1.03 | -4.4 (inactive) | -0.0321 (inactive) | -1.24 (inactive) | 0.83 (inactive) | -1.85 (inactive) | 0.988 (inactive) | -0.741 (inactive) | -0.473 | -0.113 | 0.266 (inactive) | -0.0143 | 0.465 | -1.16 (inactive)
CO[C@H]1COC(=O)CCC[C@@H](C)[C@H](OC)COC(=O)[C@@H]2CCCN2C(=O)CC=C[C@@H]1C | -0.145 | -0.723 (inactive) | 0.435 (inactive) | -0.44 (inactive) | -1.04 (inactive) | -1.04 (inactive) | -0.367 (inactive) | -0.459 (inactive) | 0.826 | -0.135 | 0.0072 (inactive) | 0.497 | -0.74 | -0.0208 (inactive)
Cc1cc2c(nc1C)CCCCN2CC(C)ON=C1[C@H]2CCn3c(=O)n(-c4ccccc4)c(=O)n3[C@H]2[C@H](O)[C@@H]2O[C@H]12 (some centres not stated) | -1.22 | -0.683 (inactive) | -3.13 (inactive) | -0.498 (inactive) | -0.525 (inactive) | 0.722 (inactive) | 0.588 (inactive) | 1.2 (inactive) | -0.459 | -0.327 | -0.239 (inactive) | 0.7 | -1.94 | -4.23 (inactive)
O=C1[C@H]2[C@H]3[C@H](O)[C@H](O)CC(=NOC[C@@H](O)COCc4ccco4)[C@H]3CC[C@H]2C(=O)N1c1ccc(F)cc1F | 0.474 | -1.89 (inactive) | 0.988 (inactive) | -2.54 (inactive) | 1.18 (inactive) | -3.71 (inactive) | -0.311 (inactive) | -1.22 (inactive) | -0.374 | -0.446 | -0.774 (inactive) | 0.415 | -0.644 | 0.794 (inactive)
CC(=O)O[C@H]1C2=CO[C@H](C)[C@H]3[C@H]4C5=C([C@H](O)[C@H]6O[C@H]6C5=O)[C@H](OC4C)[C@@]23C(=O)[C@@H]2O[C@@H]21 (some centres not stated) | -1.75 | 0.0895 (inactive) | -4.88 (inactive) | -0.219 (inactive) | 1.09 (inactive) | -0.464 (inactive) | -0.262 (inactive) | -0.267 (inactive) | -3.5 | -0.266 | 0.533 (inactive) | -0.406 | -1.24 | -1.02 (inactive)
O=C1[C@H]2[C@H]3[C@H](O)[C@H](O)CC(=NOCc4ccccc4)[C@@H]3CC[C@H]2C(=O)N1Cc1ccc2c(c1)OCO2 | 1.03 | -0.419 (inactive) | 0.0481 (inactive) | -0.0799 (inactive) | 0.07 (inactive) | -0.0921 (inactive) | 0.419 (inactive) | 0.128 (inactive) | 1.01 | -0.0377 | 0.135 (inactive) | 0.2 | -0.364 | -3.53 (inactive)
COC(=O)CC=C[C@@H](C)[C@@H](C=NO[C@H](C)c1cn([C@@H]2COC[C@H]2O)nn1)NS(=O)(=O)c1ccc(C)cc1 | -1.37 | -0.335 (inactive) | -1.34 (inactive) | -0.753 (inactive) | 0.301 (inactive) | 0.278 (inactive) | 0.524 (inactive) | 1.29 (inactive) | -0.687 | -0.267 | -0.362 (inactive) | 0.486 | 0.781 | -1.63 (inactive)
CCCNC(=O)OC[C@H]1O[C@H](CCON=C(C)CCN2CCc3nc(CC)c(CC)cc3C2)C=C[C@@H]1Oc1ccc(OC)cc1 | -1.09 | -0.139 (inactive) | -1.45 (inactive) | 0.358 (inactive) | -0.598 (inactive) | 0.02 (inactive) | -1.13 (inactive) | -1.53 (inactive) | 0.622 | -0.0559 | -0.339 (inactive) | 0.27 | -2.17 | -5.98 (inactive)
O=C1C[C@@H](O)[C@@H](O)[C@@H]2[C@@H]3C(=O)N(C[C@@H]4CCCO4)C(=O)[C@@H]3CC[C@@H]12 | -0.429 | 0.0532 (inactive) | -0.272 (inactive) | 0.204 (inactive) | 0.565 (inactive) | -0.129 (inactive) | 0.469 (inactive) | 0.582 (inactive) | -0.12 | -0.0989 | 0.74 (inactive) | 0.592 | -0.223 | 0.368 (inactive)
